Measured values: PubChem BioAssay (EPA / NIEHS)
The source made the active and inactive calls. How the source made its calls: active means hit-call score of the fitted dose curve at least 0.9, where 1 is the maximum; inactive means score below 0.9.

Columns and labels:
[1] = ATG_CRE_CIS: Attagene CIS-FACTORIAL HepG2 Assay for human cAMP Responsive Element (CRE) binding protein 3 (AID 2282926); settings: HepG2 CRE cis-reporter, Attagene multiplexed mRNA; actives raise or lower the signal
In short: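 Endogenous CRE-binding activity in HepG2 is reported through a cis-regulated transfected reporter. Following a day of exposure, mRNA levels are determined by reverse transcription PCR and fluorescent fragment analysis; fits run in both directions versus DMSO.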

[2] = biological target: CCAAT/enhancer-binding protein beta (Homo sapiens) (UniProt P17676); assay: ATG_C_EBP_CIS: Attagene CIS-FACTORIAL HepG2 Assay for human CCAAT/Enhancer Binding Protein (C/EBP) beta (AID 2282927); settings: HepG2 Attagene cis-factorial transcription factor reporter; actives raise or lower the signal
In short: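 Transiently transfected HepG2 (MRTU library, endogenous TF-driven promoters); 24 h dosing; total RNA → oligo(dT) RT → PCR → 6-FAM primer extension → HpaI digest → CE; fit bidirectionally vs DMSO.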

[3] = ATG_CMV_CIS: Attagene CIS-FACTORIAL HepG2 Assay for human CMV (Internal Marker) (AID 2282928); settings: HepG2 CMV promoter reporter, transcription factor profiling; actives raise or lower the signal;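 further: endpoint acts as a background internal control marker rather than a target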
In short: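 After transient transfection of HepG2 with reporter transcription units driven by cis-regulatory promoters, cells receive test chemical for 24 h. Labeled reporter amplicons, digested with HpaI, are sized and quantified by capillary electrophoresis against DMSO.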

[4] = ATG_DR4_LXR_CIS: Attagene CIS-FACTORIAL HepG2 Assay for human Liver X Receptor (LXR), DR4 submotif (AID 2282929); settings: HepG2 Attagene DR4 cis-reporter, mRNA transcription; actives raise or lower the signal
In short: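 Readout: reporter transcript fluorescence after RT-PCR and capillary electrophoresis, fitted bidirectionally against DMSO controls. Human HepG2 liver cells carried transiently transfected multiplexed reporter constructs; endogenous transcription factor activity measured 24 h post-dosing.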

[5] = biological target: Aryl hydrocarbon receptor (Homo sapiens) (UniProt P35869); assay: ATG_Ahr_CIS: Attagene CIS-FACTORIAL HepG2 Assay for human Aryl Hydrocarbon Receptor (Ahr) (AID 2282930); settings: HepG2 AhR cis-factorial reporter transcription; actives raise or lower the signal
In short: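 Read-out: reporter mRNA quantified by RT-PCR with fluorescent primer extension and capillary electrophoresis. Human HepG2 liver cells carried transfected cis-promoter reporter units and were exposed to chemical for 24 h; gain or loss fitted relative to DMSO.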

[6] = ATG_AP_1_CIS: Attagene CIS-FACTORIAL HepG2 Assay for human Activator Protein 1 (AP-1) (AID 2282931); settings: HepG2 Attagene cis-factorial AP-1 reporter mRNA; actives raise or lower the signal
In short: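 Reporter transcripts were measured 24 h after dosing by RT-PCR and capillary electrophoresis of fluorescent fragments. Cells: HepG2 carrying transfected cis-regulated reporter constructs reading endogenous factor activity. Gain or loss fitted against DMSO.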

[7] = ATG_AP_2_CIS: Attagene CIS-FACTORIAL HepG2 Assay for human Activator Protein 2 (AP-2) (AID 2282932); settings: HepG2 AP-2 cis-reporter, Attagene transcription factor profiling; actives raise or lower the signal
In short: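 HepG2 cells transiently transfected with cis-element reporter units and exposed for 24 h. Reporter mRNA measured by RT-PCR, FAM labelling, HpaI digestion and capillary electrophoresis. Changes in either direction fitted relative to DMSO.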

[8] = ATG_BRE_CIS: Attagene CIS-FACTORIAL HepG2 Assay for human Bone Morphogenetic Protein (BMP) Response Element (BRE) (AID 2282933); settings: HepG2 BMP response element reporter, Attagene transcription factor profiling; actives raise or lower the signal
In short: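 Fluorescence-labelled reporter cDNA fragments, separated by capillary electrophoresis, gave the signal for this component of a 52-readout multiplex. HepG2 cells were transfected, exposed to chemicals for 24 h, and compared with DMSO using bidirectional fitting.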

[9] = biological target: Transcription factor E2F1 (Homo sapiens) (UniProt Q01094); assay: ATG_E2F_CIS: Attagene CIS-FACTORIAL HepG2 Assay for human E2F Transcription Factor 1 (AID 2282935); settings: HepG2 Attagene cis-reporter, E2F reporter RNA transcripts; actives raise or lower the signal
In short: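 Endogenous E2F1 activity read through cis-promoter reporter units transfected into HepG2. After 24 h compound treatment, reporter mRNA measured by RT-PCR, HpaI digestion and capillary electrophoresis. Bidirectional fit versus DMSO.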

[10] = ATG_E_Box_CIS: Attagene CIS-FACTORIAL HepG2 Assay for human Enhancer Box (E-box) (AID 2282936); settings: HepG2 E-box cis-reporter transcription, actives raise or lower the signal
In short: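 HepG2 cells transiently transfected with multiplexed cis-element reporter units, dosed 24 h; reporter mRNA quantified by RT-PCR, 6-FAM labelling, HpaI digestion and capillary electrophoresis. E-box (USF1) signal fitted bidirectionally vs DMSO.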

[11] = ATG_M_61_CIS: Attagene CIS-FACTORIAL HepG2 Assay for M61 Transcription Factor (Internal Marker) (AID 2282937); settings: HepG2 Attagene CIS-FACTORIAL M61 internal marker reporter; actives raise or lower the signal
In short: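 Readout: fluorescent reporter mRNA fragments resolved by capillary electrophoresis after RT-PCR. Transiently transfected human HepG2 cells carried MRTU constructs reporting endogenous TF activity; 24 h chemical exposure; gain or loss of signal fitted relative to DMSO.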

[12] = ATG_EGR_CIS: Attagene CIS-FACTORIAL HepG2 Assay for human Early Growth Response 1 (EGR1) (AID 2282938); settings: HepG2 Attagene CIS-FACTORIAL EGR reporter mRNA; actives raise or lower the signal
In short: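 Read-out: fluorescent reporter-mRNA fragments resolved by capillary electrophoresis after RT-PCR, 24 h post-dose in transiently transfected HepG2. Endogenous transcription-factor activity reported via cis-element-regulated reporter units; gain or loss fitted relative to DMSO.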

[13] = ATG_M_19_CIS: Attagene CIS-FACTORIAL HepG2 Assay for M19 Transcription Factor (Internal Marker) (AID 2282939); settings: HepG2 Attagene CIS-FACTORIAL M19 internal marker reporter; actives raise or lower the signal
In short: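 HepG2, MRTU transient transfection, 24 h dosing. Total RNA → RT-PCR → 6-FAM primer extension → HpaI digest → CE fluorescence. Bidirectional curve fit, DMSO negative control.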

[14] = ATG_ERE_CIS: Attagene CIS-FACTORIAL HepG2 Assay for Estrogen Response Element (ERE) (AID 2282940); settings: HepG2 ERE cis-reporter, Attagene RNA transcript; actives raise or lower the signal
In short: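 After a 24 h chemical treatment, RNA from reporter-transfected HepG2 cells is reverse-transcribed, PCR-amplified and fluorescently labelled. Fragments separated by capillary electrophoresis give reporter signal; DMSO serves as negative control.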

[15] = ATG_Ets_CIS: Attagene CIS-FACTORIAL HepG2 Assay for human Erythroblast Transformation Specific (ETS) (AID 2282941); settings: HepG2 ETS cis-reporter transcription, actives raise or lower the signal
In short: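 Human HepG2 hepatoma cells were transiently transfected with promoter-driven reporter constructs and treated for 24 hours. Reporter transcripts were quantified by RT-PCR with fluorescent primer extension; bidirectional curve fitting used DMSO as reference.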

[16] = biological target: Hepatocyte nuclear factor 3-beta (Homo sapiens) (UniProt Q9Y261); assay: ATG_FoxA2_CIS: Attagene CIS-FACTORIAL HepG2 Assay for human Forkhead box A2 (FOXA2) (AID 2282942); settings: HepG2 cis-reporter transcription factor activity, 24 h; actives raise or lower the signal
In short: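 Readout: fluorescent reporter transcripts resolved by capillary electrophoresis after RT-PCR. Transiently transfected HepG2, 24 h compound exposure, endogenous TF activity at cis promoter elements. Gain or loss of signal fitted relative to DMSO.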

[17] = ATG_FoxO_CIS: Attagene CIS-FACTORIAL HepG2 Assay for human Forkhead box O (FoxO) (AID 2282943); settings: HepG2 Attagene cis-reporter, FoxO element, mRNA; actives raise or lower the signal
In short: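 Read-out: fluorescence of 6-FAM-labelled reporter cDNA fragments resolved by capillary electrophoresis. Transiently transfected HepG2 cells were dosed for 24 h; activity fitted in both directions relative to DMSO controls.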

[18] = ATG_GATA_CIS: Attagene CIS-FACTORIAL HepG2 Assay for human GATA Binding Protein (AID 2282944); settings: HepG2 GATA cis-element reporter, Attagene multiplex mRNA; actives raise or lower the signal
In short: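 Cells: HepG2, transiently transfected with cis-regulated reporter transcription units. Exposure: 24 h. Detection: RT-PCR plus capillary electrophoresis of FAM-labeled fragments. Analysis: bidirectional, DMSO as baseline.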

[19] = biological target: Retinoic acid receptor alpha (Homo sapiens) (UniProt P10276); assay: ATG_DR5_RAR_CIS: Attagene CIS-FACTORIAL HepG2 Assay for human Retinoic Acid Receptor Alpha (RARE), DR5 submotif (AID 2282934); settings: HepG2 Attagene cis-factorial RARE DR5 reporter, mRNA; actives raise or lower the signal
In short: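 Read-out: DR5-driven reporter transcript measured by RT-PCR, 6-FAM primer extension, HpaI digest and capillary electrophoresis. Human HepG2 liver cells carry transiently transfected cis-element reporter constructs; dosing lasts 24 h. Gain or loss of signal fitted against DMSO baseline.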

Hepatocyte nuclear factor 3-beta (Homo sapiens), sequence (Q9Y261 whole entry, looked up): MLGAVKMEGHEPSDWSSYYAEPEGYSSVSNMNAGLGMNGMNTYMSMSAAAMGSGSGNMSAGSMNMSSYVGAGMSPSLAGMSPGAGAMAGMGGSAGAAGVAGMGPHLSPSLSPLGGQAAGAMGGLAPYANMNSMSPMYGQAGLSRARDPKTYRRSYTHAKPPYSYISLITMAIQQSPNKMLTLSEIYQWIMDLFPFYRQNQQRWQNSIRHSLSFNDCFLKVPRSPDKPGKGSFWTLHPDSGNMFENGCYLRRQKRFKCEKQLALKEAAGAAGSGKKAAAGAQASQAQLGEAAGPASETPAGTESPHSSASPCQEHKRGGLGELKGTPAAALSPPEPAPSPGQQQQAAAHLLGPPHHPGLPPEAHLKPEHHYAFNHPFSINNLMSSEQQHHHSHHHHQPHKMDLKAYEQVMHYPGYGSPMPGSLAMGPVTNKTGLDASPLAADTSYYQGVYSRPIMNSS
Aryl hydrocarbon receptor (Homo sapiens), sequence (P35869 whole entry, looked up): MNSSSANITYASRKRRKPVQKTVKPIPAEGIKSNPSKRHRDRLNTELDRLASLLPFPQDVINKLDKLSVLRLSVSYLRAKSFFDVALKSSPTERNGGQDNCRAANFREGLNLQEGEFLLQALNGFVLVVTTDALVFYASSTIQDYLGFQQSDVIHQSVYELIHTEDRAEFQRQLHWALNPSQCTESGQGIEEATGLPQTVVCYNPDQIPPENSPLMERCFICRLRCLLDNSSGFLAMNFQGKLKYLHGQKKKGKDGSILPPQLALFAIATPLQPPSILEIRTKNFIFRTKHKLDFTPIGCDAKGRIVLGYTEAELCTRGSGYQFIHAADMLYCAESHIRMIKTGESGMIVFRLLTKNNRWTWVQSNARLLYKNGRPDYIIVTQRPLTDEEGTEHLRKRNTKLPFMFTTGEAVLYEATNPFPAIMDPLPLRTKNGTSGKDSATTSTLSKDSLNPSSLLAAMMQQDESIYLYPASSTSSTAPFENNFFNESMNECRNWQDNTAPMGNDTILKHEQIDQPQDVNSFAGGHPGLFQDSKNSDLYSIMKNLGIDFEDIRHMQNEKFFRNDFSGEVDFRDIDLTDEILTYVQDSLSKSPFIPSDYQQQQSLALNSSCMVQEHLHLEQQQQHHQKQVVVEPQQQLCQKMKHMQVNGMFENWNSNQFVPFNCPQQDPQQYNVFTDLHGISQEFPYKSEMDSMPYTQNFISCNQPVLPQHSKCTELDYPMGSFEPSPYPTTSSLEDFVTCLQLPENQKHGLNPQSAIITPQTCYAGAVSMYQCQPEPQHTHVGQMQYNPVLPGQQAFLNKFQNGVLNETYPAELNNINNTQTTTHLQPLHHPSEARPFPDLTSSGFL
Retinoic acid receptor alpha (Homo sapiens), sequence (P10276 whole entry, looked up): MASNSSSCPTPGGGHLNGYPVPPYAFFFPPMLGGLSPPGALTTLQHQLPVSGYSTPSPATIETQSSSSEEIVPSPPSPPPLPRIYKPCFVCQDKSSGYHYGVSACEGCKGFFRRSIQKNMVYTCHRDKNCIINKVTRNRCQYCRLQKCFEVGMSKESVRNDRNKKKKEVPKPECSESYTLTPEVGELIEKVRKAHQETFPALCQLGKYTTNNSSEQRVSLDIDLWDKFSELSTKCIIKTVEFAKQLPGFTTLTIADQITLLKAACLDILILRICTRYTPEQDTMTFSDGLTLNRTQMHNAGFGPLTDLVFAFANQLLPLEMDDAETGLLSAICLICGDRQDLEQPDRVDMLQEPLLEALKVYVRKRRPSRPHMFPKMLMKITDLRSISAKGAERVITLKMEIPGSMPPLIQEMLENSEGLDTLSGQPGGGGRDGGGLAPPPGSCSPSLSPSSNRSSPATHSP
Transcription factor E2F1 (Homo sapiens), sequence (Q01094 whole entry, looked up): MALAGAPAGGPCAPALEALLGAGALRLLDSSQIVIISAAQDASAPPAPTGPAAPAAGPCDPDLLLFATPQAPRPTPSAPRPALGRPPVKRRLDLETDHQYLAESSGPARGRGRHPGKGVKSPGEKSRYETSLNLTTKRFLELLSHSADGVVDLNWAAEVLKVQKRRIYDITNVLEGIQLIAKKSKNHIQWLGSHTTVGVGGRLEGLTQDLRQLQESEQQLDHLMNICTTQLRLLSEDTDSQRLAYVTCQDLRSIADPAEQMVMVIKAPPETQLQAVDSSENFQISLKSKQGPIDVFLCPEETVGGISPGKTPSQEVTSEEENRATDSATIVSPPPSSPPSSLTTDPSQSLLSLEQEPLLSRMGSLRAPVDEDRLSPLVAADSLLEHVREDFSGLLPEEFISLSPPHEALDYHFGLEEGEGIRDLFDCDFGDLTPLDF
CCAAT/enhancer-binding protein beta (Homo sapiens), sequence (P17676 whole entry, looked up): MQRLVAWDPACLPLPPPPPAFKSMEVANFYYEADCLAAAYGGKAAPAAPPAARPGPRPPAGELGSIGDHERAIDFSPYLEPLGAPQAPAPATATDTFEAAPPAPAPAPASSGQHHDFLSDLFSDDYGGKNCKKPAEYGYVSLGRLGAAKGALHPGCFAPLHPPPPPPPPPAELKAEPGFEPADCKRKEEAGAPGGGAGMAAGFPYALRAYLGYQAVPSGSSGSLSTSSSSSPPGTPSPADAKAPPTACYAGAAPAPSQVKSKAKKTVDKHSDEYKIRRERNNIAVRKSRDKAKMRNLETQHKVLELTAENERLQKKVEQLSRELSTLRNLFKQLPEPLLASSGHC

| Structure (SMILES) | outcome [1] | outcome [2] | outcome [3] | outcome [4] | outcome [5] | outcome [6] | outcome [7] | outcome [8] | outcome [9] | outcome [10] | outcome [11] | outcome [12] | outcome [13] | outcome [14] | outcome [15] | outcome [16] | outcome [17] | outcome [18] | outcome [19] | AC50 [6] |
| --- | --- | --- | --- | --- | --- | --- | --- | --- | --- | --- | --- | --- | --- | --- | --- | --- | --- | --- | --- | --- |
| CCNc1nc(Cl)nc(NC(C)C)n1 | inactive | inactive | inactive | inactive | inactive | inactive | inactive | inactive | inactive | inactive | inactive | inactive | inactive | inactive | inactive | inactive | inactive | inactive | – | – |
| O=C(O)COc1nc(Cl)c(Cl)cc1Cl | inactive | inactive | inactive | inactive | inactive | inactive | inactive | inactive | inactive | inactive | inactive | inactive | inactive | inactive | inactive | inactive | inactive | inactive | inactive | – |
| COC(=O)C=C(C)OP(=O)(OC)OC | inactive | inactive | inactive | inactive | inactive | inactive | inactive | inactive | inactive | inactive | inactive | inactive | inactive | inactive | inactive | inactive | inactive | inactive | inactive | – |
| COc1nc(C)nc(NC(=O)NS(=O)(=O)c2ccccc2CCC(F)(F)F)n1 | inactive | inactive | inactive | inactive | inactive | inactive | inactive | inactive | inactive | inactive | inactive | inactive | inactive | inactive | inactive | inactive | inactive | inactive | inactive | – |
| COP(N)(=O)SC (stereo unspecified) | inactive | inactive | inactive | inactive | inactive | inactive | inactive | inactive | inactive | inactive | inactive | inactive | inactive | inactive | inactive | inactive | inactive | inactive | inactive | – |
| C=CC1(C)OC(=O)N(c2cc(Cl)cc(Cl)c2)C1=O (stereo unspecified) | inactive | inactive | inactive | inactive | inactive | inactive | inactive | inactive | inactive | inactive | inactive | inactive | inactive | inactive | inactive | inactive | inactive | inactive | – | – |
| N#CC(CCc1ccc(Cl)cc1)(Cn1cncn1)c1ccccc1 (stereo unspecified) | inactive | inactive | inactive | inactive | inactive | – | inactive | inactive | inactive | inactive | inactive | inactive | inactive | inactive | inactive | inactive | inactive | inactive | inactive | 26.7 µM (active) |
